High-throughput results: PubChem BioAssay, several laboratories
PERK inh = human PERK inhibition, primary cell-based screen | CHO PERK-DD fusion, SEAP luminescence translation reporter | inhibition, % at 5.6 µM | 220,000 compounds, 0.17% hits | Q9NZJ5;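 active = inhibition above the mean inhibition of all tested compounds plus 3 SD, set separately per screening campaign, cut at about 2.9% in these data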;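 also: PERK kinase domain activated by AP20187 dimerizer at 100 nM; 0% = DMSO with dimerizer and 100% = rapamycin at 8.4 µM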
WT yeast gro inh = growth inhibition of WT yeast, mitochondrial fusion screen; inhibition, % at 10 µM; 190,000 compounds, 2.1% hits; mitochondrial fusion phenotypic screen, WT strain; in the data active = inhibition above about 58%; tested in S. cerevisiae
ROMK mod = human ROMK K+ channel modulation, primary screen; Tet-inducible ROMK, thallium flux fluorescence; actives lie on both sides; 130,000 compounds, 2% hits; AID 1918; P48048; B-score at 10 µM;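 active = signal ratio slope over the read window, or its plate-corrected B-score, at least 3 SD from the plate mean, either direction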;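 also: B-score of the F/F0 ratio slope over 7 to 12 s after thallium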
Target sequence (P48048 whole entry, looked up): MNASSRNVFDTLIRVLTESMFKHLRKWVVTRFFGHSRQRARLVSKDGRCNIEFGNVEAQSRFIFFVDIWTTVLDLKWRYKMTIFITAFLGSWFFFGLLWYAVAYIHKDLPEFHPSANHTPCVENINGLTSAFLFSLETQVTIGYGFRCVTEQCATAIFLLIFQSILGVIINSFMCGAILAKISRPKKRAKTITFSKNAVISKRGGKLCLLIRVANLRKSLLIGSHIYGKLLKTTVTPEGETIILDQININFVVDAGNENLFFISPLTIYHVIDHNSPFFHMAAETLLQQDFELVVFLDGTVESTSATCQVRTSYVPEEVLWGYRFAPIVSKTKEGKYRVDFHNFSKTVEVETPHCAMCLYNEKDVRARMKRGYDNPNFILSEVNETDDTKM
Arbovirus inh = arbovirus infection inhibition; arbovirus infection cell-based antiviral screen; inhibition, % at 10 µM; 200,000 compounds, 0.37% hits; AID 1251; in the data active = inhibition above about 30%
ROMK retest = human ROMK channel modulation, retest confirmation. shares compounds with ROMK mod. ROMK thallium flux, fluorescence ratio; hits give low values. normalized thallium flux (F/F0 slope) at 10 µM. 3,000 compounds, 54% hits. AID 1917;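 active = Flux at 10 µM at least 3 SD below or above vehicle control mean in one or both replicates; inconclusive = no clear call, values can overlap the other calls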
* hit, by the source's call. Hits are enriched below; roughly 3.3% of the tested compounds scored in any of these assays.

Results for CC(=O)c1cccc(NC(=O)CC2S/C(=N/N=C/c3cccs3)NC2=O)c1 (stereo not drawn) ?
PERK inh: 0; WT yeast gro inh: 1; ROMK mod: 0.55; Arbovirus inh: -2

What do the screens show for `Cc1ccc(C(C)C)c(OCC(=O)NN=C(CCl)CCl)c1`?
PERK inh: 2; ROMK mod: -4.6*; ROMK retest: 0.06*

How did Cc1c(-n2cc(C(=O)O)c(=O)c3cc(F)c(N4CCCC(O)C4)c(F)c32)c(=O)n(-c2ccccc2)n1C (stereo not drawn) do in these assays?
PERK inh: 0; WT yeast gro inh: -6; Arbovirus inh: 4

How did O=C(Nc1ccc2ccccc2c1)N1CCCN(CCOc2ccccc2)CC1 do in these assays?
PERK inh: -1

Results for COC(=O)c1ccccc1-c1ccc(/C=N/Nc2nc(N3CCCC3)nc(N3CCCC3)n2)o1 ?
PERK inh: -2; ROMK retest: inconclusive

How did O=c1/c(=C/c2cn(-c3ccccc3)nc2-c2ccc(F)cc2)sc2nc3ccccc3n12 do in these assays?
PERK inh: 0; WT yeast gro inh: -15; Arbovirus inh: 1

What do the screens show for `O=C(OC(c1ccc(NS(=O)(=O)c2ccccc2)cc1)(C(F)(F)F)C(F)(F)F)c1ccccc1`?
PERK inh: 0; WT yeast gro inh: 87*; ROMK mod: -4.5*; Arbovirus inh: -11; ROMK retest: 0.062*

Results for O=C(CCl)N(c1ccc(Cl)cc1)c1c[nH]c2ccccc12 ?
PERK inh: -2; WT yeast gro inh: 14; ROMK mod: -2.2; Arbovirus inh: -23; ROMK retest: 0.056*

What do the screens show for `O=C(Nc1cc2c(cc1Br)OCCO2)c1ccco1`?
PERK inh: 0; WT yeast gro inh: -4; ROMK mod: 0.64; Arbovirus inh: -1

Results for FC(F)(F)c1ccc(Oc2ccc3c(C(F)(F)F)cc(C(F)(F)F)nc3n2)cc1 ?
PERK inh: 1; WT yeast gro inh: -3; Arbovirus inh: -2

What do the screens show for `O=C1c2ccccc2C(=O)N1CCCCSc1nc2ccccc2c(=O)n1CCCN1CCOCC1`?
PERK inh: -1; WT yeast gro inh: 16; ROMK mod: -3*; Arbovirus inh: 21; ROMK retest: 0.054*

Results for COCCn1nnnc1C(c1ccc(C)cc1)N1CCN(Cc2ccc3c(c2)OCO3)CC1 (stereo not drawn) ?
PERK inh: 0; WT yeast gro inh: 9; Arbovirus inh: -2

How did N#C/C(=C\c1cccc([N+](=O)[O-])c1)c1nnc2n1CCCCC2 do in these assays?
PERK inh: 0; WT yeast gro inh: -8; ROMK mod: -4.4*; Arbovirus inh: 0; ROMK retest: 0.046*

Results for CCn1c(CNc2ccc(C)cc2)nnc1SCC(N)=O ?
PERK inh: 2; WT yeast gro inh: -14; ROMK mod: 0.57; Arbovirus inh: 7

How did CC1=NN(c2nc(-c3ccc(F)cc3)cs2)C(=O)C1 do in these assays?
PERK inh: 2; WT yeast gro inh: 3; Arbovirus inh: 9

Results for O=C(COC(=O)c1ccccc1Br)NCCC1=CCCCC1 ?
PERK inh: 0; WT yeast gro inh: -11; ROMK mod: 0.015; Arbovirus inh: 3

What do the screens show for `CCn1c(=NC(=O)C2COc3ccccc3O2)sc2c(OC)ccc(OC)c21` (stereo not drawn)?
PERK inh: 0

How did COc1ccc(OCC(=O)NC2CC(C)(C)NC(C)(C)C2)cc1 do in these assays?
PERK inh: 0; WT yeast gro inh: 10; ROMK mod: -0.42; Arbovirus inh: 4

What do the screens show for `CCCCn1c(Oc2ccc(C(=O)OC)cc2)nc2c1c(=O)n(C)c(=O)n2C`?
PERK inh: 0; WT yeast gro inh: 11; ROMK mod: -3.7*; Arbovirus inh: 23; ROMK retest: 0.06*

What do the screens show for `Cc1ccc(C(=O)C(c2ccccc2)N2Cc3ccccc3C2=N)cc1` (stereo not drawn)?
PERK inh: -1; WT yeast gro inh: 70*; ROMK mod: -3*; Arbovirus inh: -29; ROMK retest: 0.054*

What do the screens show for `COc1ccc(Oc2ccccc2/C=C/C(=O)O)cc1`?
PERK inh: 0; WT yeast gro inh: 45; Arbovirus inh: 9

Results for Cc1ccc(C2c3c(oc4cc(C)c(C)cc4c3=O)C(=O)N2CCCN2CCOCC2)cc1 (stereo not drawn) ?
PERK inh: -1; WT yeast gro inh: -8; Arbovirus inh: -2

What do the screens show for `CCOc1ccc2nc(NC(=O)C(NS(=O)(=O)c3cccc4nsnc34)C(C)C)sc2c1` (stereo not drawn)?
PERK inh: 0; WT yeast gro inh: 3; Arbovirus inh: -22; ROMK retest: 0.056*
